# TIM10 inh – inhibits growth of TIM10 yeast strain. S. cerevisiae TIM10 strain growth, BacTiter-Glo luminescence, 24 h. inhibition, % at 10 µM. 330,000 compounds, 1.4% hits;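 active means inhibition of 40% or more at the single tested concentration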;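 further: wild-type TIM10 isogenic control strain grown at permissive 25 °C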
# PfHsp90 yeast 2 – reduces growth (ATP signal) of yeast expressing P. falciparum Hsp90; S. cerevisiae expressing PfHsp90, BacTiter-Glo ATP, 48 h; yeast lacking PDR1 and PDR3 efflux regulators; inhibition, % at 9.4 µM; 310,000 compounds, 0.32% hits;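 active means every replicate shows inhibition above about 80%, whatever the replicate mean, limit read from the data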;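 further: 0% = DMSO neutral controls and 100% = 20 µM radicicol positive controls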
# tim10-1 inh – tim10-1 yeast growth inhibition. S. cerevisiae tim10-1 ts strain growth, BacTiter-Glo, 24 h. inhibition, % at 20 µM. 330,000 compounds, 2.2% hits. AID 463190;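 active means inhibition of at least 40%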;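 further: mutant grown at 25 °C; 0% = DMSO wells with yeast and 100% = wells holding no yeast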
# tim23-1 inh – inhibits growth of tim23-1 mutant yeast; S. cerevisiae tim23-1 growth, BacTiter-Glo luminescence, 24 h; inhibition, % at 20 µM; 330,000 compounds, 1.3% hits;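 active means growth inhibition of the mutant yeast at or above 50%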;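 further: temperature-sensitive mutant grown at 25 °C; plate controls were DMSO-treated mutant yeast for no effect and medium wells lacking yeast for full effect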
# SUMO Mot1 rescue – SUMOylation pathway inhibition by Mot1-301 growth rescue; S. cerevisiae Mot1-301 growth rescue, ATP luminescence, 38.5C; percent above DMSO median, 100 means doubled; growth rescue, % at 18.8 µM; 320,000 compounds, 1% hits;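 active means every valid replicate shows activation above 250% relative to neutral control wells; inactive means the rest, any valid replicate at or below 250%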;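 further: OY570 slx delta 5 strain wells were the positive control but not used for scaling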
# tim10-1 conf – confirmation of tim10-1 mutant yeast growth inhibitors. AID 463213. shares compounds with tim10-1 inh. 7,400 compounds, 56% hits. S. cerevisiae tim10-1 ts strain growth, BacTiter-Glo, 24 h. inhibition, % at 20 µM;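 active means inhibition of yeast growth at or above a set limit in either of two repeat tests at 20 µM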;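 further: tim10-1 mutant grown at permissive 25 °C to find synthetic lethal compounds; 0% = DMSO yeast wells and 100% = medium wells without yeast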
# Active calls of the source: *; i = inactive; . = no result shown. Shown are actives, neighbours in structure and some others; about 4.4% of the full set was active somewhere.
SMILES,TIM10 inh,PfHsp90 yeast 2,tim10-1 inh,tim23-1 inh,SUMO Mot1 rescue,tim10-1 conf
COc1cc2c(cc1OC)C1=NC(=O)CN1C(SCc1ccccc1C)=N2,13,13,41*,24,-10,24
O=C(COC(=O)c1ccccc1)NC12CC3CC(CC(C3)C1)C2,14,-25,39,37,-3,.
O=C(c1ccoc1)N1CCC2(CC1)Oc1ccc(Cl)cc1C(=O)C21CC(c2ccc(Cl)cc2)=NO1 (centres undefined),27,18,54*,30,-7,41*
CC12CCC(C(=O)N3CCN(C(c4ccccc4)c4ccccc4)CC3)(OC1=O)C2(C)C (centres undefined),28,27,41*,34,105,15
O=C1CC(c2ccccc2)Oc2cc(O)cc(O)c21 (centres undefined),9,18,33,27,8,.
O=C(Nc1cccc(S(=O)(=O)NC2=NCCC2)c1)c1cnc(Cl)c(Cl)c1,-1,3,-9,2,0,.
COc1ccc(C2=NN(C(C)=O)CC2c2cccc([N+](=O)[O-])c2)cc1 (centres undefined),4,-6,43*,34,-5,-11
CCCSc1oc(-c2ccco2)nc1S(=O)(=O)c1ccccc1,25,18,43*,33,3,20
COc1cc(Cl)cc2c1Sc1ccccc1/C2=C/CCN(C)C,35,22,42*,-68,94,29
c1ccc(Nc2cccc(Nc3ccccc3)c2)cc1,21,-76,54*,37,14,76*
COc1ccc2[nH]c3c(c2c1)CCN1C(=O)C(CC(=O)NCCc2ccccn2)C[C@H](C(=O)N2CCOCC2)[C@@]31CCC1CCCC1 (some centres undefined),1,-6,3,22,.,.
Cc1cc(Cl)cc(Cl)c1OCC(=O)NCc1ccco1,35,58,50*,49,33,40*
CCC1CCCCN1Cc1cc(OC)c(O)c([N+](=O)[O-])c1 (centres undefined),4,.,43*,-1,158,14
COCCCNC(=S)N/N=C/c1ccc2c(c1)OCO2,24,5,41*,35,-27,14
Cc1ccc(S(=O)(=O)NCCC(c2ccccc2)c2ccco2)cc1 (centres undefined),-8,-17,-19,37,8,.
CC1(c2ccc(OC(F)F)cc2)NC(=O)N(CC(=O)Nc2ccc(OC(F)F)cc2)C1=O (centres undefined),10,-6,-9,4,-10,.
O=C(COC(=O)c1ccc(-c2ccc([N+](=O)[O-])cc2)o1)NC(=O)NC1CCCCC1,1,-6,42*,35,8,19
COc1ccc(Cl)cc1NC(=O)CN(C)C(=O)C12CC3CC(CC(Cl)(C3)C1)C2,27,1,43*,50,-8,34*
COc1ccc(-c2nnc3c4ccccc4c(C)nn23)cc1,10,.,49*,43,.,26
COC(=O)[C@]1(C)N[C@H](CN(C)C(=O)Nc2ccc(Cl)cc2)[C@@H]2C(=O)N(C)C(=O)[C@@H]21,2,-8,1,-3,20,.
CC1CCN(C(=O)C2CCCN(S(=O)(=O)c3ccc4c(c3)CC(C)N4C(=O)C3CC3)C2)CC1 (centres undefined),17,0,-8,14,20,.
Cc1ccc(N2CN=C(c3ccccc3)NC2=S)cc1,4,-16,44*,23,49,1
O=C(c1ccc2c(c1)OCO2)N1CCC2(CC1)Oc1ccc(F)cc1C(=O)C21CC(c2cccnc2)=NO1 (centres undefined),8,17,20,14,-16,.
Cc1occc1-c1nnc(SCC(=O)Nc2ccccc2N2CCCCC2)n1C,18,-2,47*,30,141,25
CSC1=N/C(=C\c2ccc(F)cc2)C(=O)S1,8,27,15,39,-7,.
SMILES,TIM10 inh,PfHsp90 yeast 2,tim10-1 inh,tim23-1 inh,SUMO Mot1 rescue,tim10-1 conf
CN1C(=O)/C(=N\OC(=O)c2ccccc2Cl)c2ccccc21,39,10,-80,38,-4,.
O=c1c2ccccc2ncn1Cc1nc2ccccc2s1,5,27,-29,2,-29,.
COc1cc2c(cc1OC)C(C)N(C(=O)Nc1ccccc1)CC2 (centres undefined),17,-15,-3,13,6,.
COc1ccc(-c2cc(-c3ccccc3)nc(SCC(=O)Nc3nccs3)c2C#N)cc1,-28,18,15,-11,-19,.
Cc1nc(Nc2nc(-c3ccccc3)cc(=O)[nH]2)nc2ccccc12,30,-4,43*,10,1,8
C=CCn1nc([N+](=O)[O-])nc1Sc1cccc2cccnc12,16,3,52*,41,18,37*
NCCC(=O)NC[C@H]1O[C@@H](n2cnc3c(N)ncnc32)[C@H](O)[C@@H]1O,-13,-9,-4,22,.,.
CCc1cc(-c2n[nH]c(=S)n2-c2ccccc2C)cs1,22,-17,42*,35,-7,35*
Cc1ccc(/C=C(\C#N)c2nc3ccccc3[nH]2)s1,22,18,-43,5,4,.
COc1ccc(-c2ccc(OC)cc2)cc1,2,-15,4,5,-24,.
CC(=O)SC1CC(=O)N(c2ccc(C(C)(C)C)cc2)C1=O (centres undefined),36,-1,55*,43,10,53*
CCC(Oc1cc(Cl)ccc1Cl)C(=O)N1CCCN(C)CC1 (centres undefined),3,3,-2,6,-12,.
O=C(/C=C/c1cccs1)c1ccco1,.,-7,.,.,.,.
CCCN1C(=O)/C(=N\OCC(=O)NC23CC4CC(CC(C4)C2)C3)c2ccccc21,19,4,42*,47,-12,22
CC(C)NS(=O)(=O)c1ccc(Oc2ncc(C(F)(F)F)cc2Cl)cc1,8,-71,49*,20,i,26
N#CCC1c2ccccc2CCN1C(=O)Nc1ccc(C(F)(F)F)cc1 (centres undefined),34,-9,46*,37,4,41*
Cc1ccc(-n2ncc3c(NCc4cccnc4)ncnc32)cc1C,24,-3,43*,11,26,-10
CC(C)C(=O)N1CCC2(CC1)Oc1ccc(Cl)cc1C(=O)C21CC(c2ccccc2)=NO1 (centres undefined),-9,.,53*,3,-30,30
Cc1ccc(N=C2C(=O)Nc3ccc(C)c(Br)c32)cc1,16,-5,41*,32,-13,30*
O=C(COC(=O)c1ccc(S(=O)(=O)N2CCCCCC2)cc1)NCc1ccc(Cl)cc1,4,8,7,2,7,.
COCCn1c(C)cc(/C=C(\C#N)C(=O)OC(C)C(=O)Nc2ccc(NC(C)=O)cc2)c1C (centres undefined),-2,.,-8,7,-23,.
CCc1ccc(OCC2c3cc(OC)c(OC)cc3CCN2C(=S)NCCOC)cc1 (centres undefined),9,-16,12,10,10,.
CCOc1ccc(NC(=O)C(C)Oc2ccccc2C(=O)Nc2cccc(Cl)c2Cl)cc1 (centres undefined),19,-6,41*,10,1,10
O=C(NC(=S)Nc1ccc(Br)cc1)C1CCCCC1,6,6,8,6,1,.
CCC1CCCCN1S(=O)(=O)c1ccc(C(=O)Nc2nnc(-c3cccs3)o2)cc1 (centres undefined),18,-27,45*,21,-7,27
